From PubChem BioAssay come the findings set out here.

Experiment [1] in a line: optical density shifts of acrAB sulA E. coli – strain DRC41, OD650, 48 h, E. coli filamentation inducer project, primary screen (AID 1152).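 Further: E. coli MC1000 strain DRC41 lacking acrAB efflux pump and sulA.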 The following applies: higher = more signal, called active from +8 up or from −8 down.
Experiment [2] in a line: probe aLefty1 binding on compound microarray – biochemical, small-molecule microarray, 635/667 nm fluorescence, primary screen (AID 1153).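 Further: score merges spot fluorescence with signal-to-noise ratio from the scanned slide images.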 The following applies: higher = more signal.
Experiment [3] is described as follows: plasmodial surface anion channel blockers, osmotic lysis – cell-based, P. falciparum Indochina, OD700, 1 h, primary screen (AID 1154). The following applies: P. falciparum Indochina infected RBC osmotic lysis, higher = more signal, called active from +8 up or from −8 down.
Experiment [4] can be described thus: plasmodial surface anion channel blockers, osmotic lysis – cell-based, P. falciparum Indochina, OD700, 2 h, primary screen (AID 1155).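 Further: lysis reports solute entry through the parasite surface anion channel PSAC.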 The following applies: P. falciparum Indochina infected erythrocytes, higher = more signal, called active from +8 up or from −8 down.
Experiment [5] in a line: changes in parasitized red cell lysis, either direction – P. falciparum Indochina, OD700, 3 h, PSAC antagonist project, primary screen (AID 1156). Particulars: P. falciparum-infected erythrocytes, osmotic lysis, higher = more signal, called active from +8 up or from −8 down.
The nature of experiment [6]: plasmodial surface anion channel blockers, osmotic lysis – cell-based, P. falciparum Indochina, OD700, 18 h, primary screen (AID 1157). The following applies: P. falciparum Indochina infected erythrocytes, osmotic lysis OD700, 18 h; higher = more signal, called active from +8 up or from −8 down.
Experiment [7] in a line: S6 kinase pathway phospho-S6 level changes – cell-based, A549, cytoblot, luminescence, serum-stimulated, primary screen (AID 1158).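 Further: serum-stimulated A549 lung adenocarcinoma cells; signal is phosphorylated S6 detected by cytoblot immunostaining with HRP secondary.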 Particulars: 5 h, higher = more signal.
Experiment [8] deals with NADPH oxidase 2 (Homo sapiens) (UniProt P04839). Briefly: compounds shifting NOX2 Amplex Red fluorescence – cell-based, HEK293-NOX2, PMA-stimulated, NOX inhibitor project, primary screen (AID 1159). Further: test concentration not given here. Particulars: 45 min, higher = more signal, called active from +8 up or from −8 down.
For experiment [9], the target named is NADPH oxidase 4 (Homo sapiens) (UniProt Q9NPH5). In words: compounds shifting NOX4 Amplex Red fluorescence – cell-based, HEK293-NOX4, tetracycline-induced, NOX inhibitor project, primary screen (AID 1160). The following applies: HEK293-NOX4, Amplex Red H2O2 fluorescence, 45 min; higher = more signal, called active from +8 up or from −8 down.
Experiment [10] addresses NADPH oxidase 5 (Homo sapiens) (UniProt Q96PH1). Briefly: compounds shifting NOX5 Amplex Red fluorescence – cell-based, HEK293-NOX5, NOX inhibitor project, primary screen (AID 1161). The following applies: HEK293-NOX5, ionomycin, 45 min, higher = more signal.

The source made the active and inactive calls.

Chain of NADPH oxidase 2 (Homo sapiens) (P04839 whole entry, looked up): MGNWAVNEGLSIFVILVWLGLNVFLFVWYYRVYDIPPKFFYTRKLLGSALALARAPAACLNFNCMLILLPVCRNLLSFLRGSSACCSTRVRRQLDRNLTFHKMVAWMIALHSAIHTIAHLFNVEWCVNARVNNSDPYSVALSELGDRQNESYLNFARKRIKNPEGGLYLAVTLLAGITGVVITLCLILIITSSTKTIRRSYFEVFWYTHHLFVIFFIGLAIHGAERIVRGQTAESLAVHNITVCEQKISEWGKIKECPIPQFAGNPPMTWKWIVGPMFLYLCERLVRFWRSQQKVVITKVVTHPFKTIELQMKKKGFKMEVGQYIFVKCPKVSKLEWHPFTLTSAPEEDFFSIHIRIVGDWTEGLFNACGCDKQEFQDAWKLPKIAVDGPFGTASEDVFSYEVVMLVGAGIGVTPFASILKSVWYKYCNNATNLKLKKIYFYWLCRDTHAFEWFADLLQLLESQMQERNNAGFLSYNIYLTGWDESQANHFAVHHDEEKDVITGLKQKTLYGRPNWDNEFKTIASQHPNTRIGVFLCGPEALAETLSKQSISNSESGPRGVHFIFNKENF
Chain of NADPH oxidase 4 (Homo sapiens) (Q9NPH5 whole entry, looked up): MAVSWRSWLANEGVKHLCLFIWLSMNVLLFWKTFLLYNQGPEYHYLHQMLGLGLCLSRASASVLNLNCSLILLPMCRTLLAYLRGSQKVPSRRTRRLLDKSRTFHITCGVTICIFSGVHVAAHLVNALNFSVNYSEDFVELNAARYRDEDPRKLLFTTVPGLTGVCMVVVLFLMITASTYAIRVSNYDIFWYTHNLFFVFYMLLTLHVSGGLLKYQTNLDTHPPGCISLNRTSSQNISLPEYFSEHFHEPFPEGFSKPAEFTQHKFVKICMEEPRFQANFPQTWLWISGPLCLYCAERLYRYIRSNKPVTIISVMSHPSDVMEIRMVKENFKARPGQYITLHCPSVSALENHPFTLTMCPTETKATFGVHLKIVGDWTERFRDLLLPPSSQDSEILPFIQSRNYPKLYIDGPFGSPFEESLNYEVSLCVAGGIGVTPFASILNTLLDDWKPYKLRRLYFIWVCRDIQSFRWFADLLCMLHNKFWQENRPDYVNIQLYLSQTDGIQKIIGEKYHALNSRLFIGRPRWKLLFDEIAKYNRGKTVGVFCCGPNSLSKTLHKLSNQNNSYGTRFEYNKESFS
Chain of NADPH oxidase 5 (Homo sapiens) (Q96PH1 whole entry, looked up): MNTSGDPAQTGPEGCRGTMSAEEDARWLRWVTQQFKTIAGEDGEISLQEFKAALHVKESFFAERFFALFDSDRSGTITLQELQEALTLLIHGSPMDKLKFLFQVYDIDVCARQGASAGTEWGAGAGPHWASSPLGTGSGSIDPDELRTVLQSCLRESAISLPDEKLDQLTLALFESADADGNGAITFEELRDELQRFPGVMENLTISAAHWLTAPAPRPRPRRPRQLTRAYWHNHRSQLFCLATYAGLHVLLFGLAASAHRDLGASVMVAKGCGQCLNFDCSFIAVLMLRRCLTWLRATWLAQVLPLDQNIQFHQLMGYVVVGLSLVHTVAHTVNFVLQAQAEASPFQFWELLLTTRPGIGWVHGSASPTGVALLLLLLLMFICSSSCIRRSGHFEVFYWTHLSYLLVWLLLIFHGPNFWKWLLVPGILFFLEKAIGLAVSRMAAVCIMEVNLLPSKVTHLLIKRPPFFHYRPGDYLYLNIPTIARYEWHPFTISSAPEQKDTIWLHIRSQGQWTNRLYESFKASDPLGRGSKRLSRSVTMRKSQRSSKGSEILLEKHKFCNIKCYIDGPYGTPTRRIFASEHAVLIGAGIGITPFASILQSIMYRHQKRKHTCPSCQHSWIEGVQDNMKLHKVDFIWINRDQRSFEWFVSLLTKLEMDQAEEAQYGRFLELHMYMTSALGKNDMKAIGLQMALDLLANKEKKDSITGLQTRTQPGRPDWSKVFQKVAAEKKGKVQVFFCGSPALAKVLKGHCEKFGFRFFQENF

As to `CN1C(=O)C2C=CC(C(O)C3=C[C@H]4C[C@@H](C3)C4(C)C)N(Nc3ccccc3)C2C1=O` (stereo not given in full), the z-score in [1] is -0.318 (inactive); in experiment [3] it was 0.451 (inactive); in [4] it was 0.69 (inactive); in experiment [5] it was -0.0209 (inactive); in experiment [6] it was 0.852 (inactive); in experiment [7] it was -0.776. Further, the figures for the z-score in [8], in experiment [9] and in experiment [10] were -0.945 (inactive), -3.91 (inactive) and -2.99, respectively. Besides, the composite z-score in experiment [2] amounted to 0.202.

As to `COc1ccc(COC2OC[C@]3(C)[C@H]4C5=C(CN3C(=O)OC(C)(C)C)[C@H](C)C(CO)C(CO)C5CC[C@@H]24)cc1` (stereo not given in full), the z-score was -2.31 (inactive) in experiment [1]; 1.81 (inactive) in experiment [3]; 0.0544 (inactive) in [4]; 1.95 (inactive) in [5]; 0.741 (inactive) in experiment [6]; -0.139 in [7]. Moreover, the z-score is -0.543 (inactive) in [8], -3.44 (inactive) in experiment [9] and -3.88 in experiment [10]. The compound further showed a composite z-score in experiment [2] of 0.638.

As for `O=C1O[C@H](c2ccccc2)[C@H](c2ccccc2)N2[C@H]1[C@@H](C(=O)O)[C@]1(C(=O)Nc3ccc(C#CC4=CCCCC4)cc31)[C@H]2c1ccccc1OCCO`, the z-score in experiment [1] is -0.611 (inactive); in experiment [3], -1.84 (inactive); in [4], -1.36 (inactive); in [5] it was -14.6 (active); in experiment [6], -1.92 (inactive); in [7], 0.296. Further, the z-score in experiment [8] is 2.51 (inactive); in experiment [9], -1.94 (inactive); in experiment [10], -1.08. This compound also came in with a composite z-score in [2] of 1.44.

As for `C#CCN(CC1=CCCCC1)[C@H](c1ccccc1Br)[C@@H](O)Cc1ccccc1`, the z-score is 1.5 (inactive) in [1]; 3.02 (inactive) in [3]; 0.849 (inactive) in experiment [4]; 0.372 (inactive) in experiment [5]; 0.109 (inactive) in experiment [6]; 0.114 in [7]. The z-score in experiment [8] is -0.456 (inactive); in experiment [9], 0.191 (inactive); in experiment [10] it was -1.45. Further, the composite z-score in experiment [2] was -0.0547.

In the case of `O=C1C2C=CC(C(O)c3c(F)cccc3Cl)N(Nc3ccccc3)C2C(=O)N1c1ccccc1` (stereo not given), the z-score in experiment [1] was -0.0623 (inactive); in experiment [3], 18.7 (active); in experiment [4], 3.73 (inactive); in experiment [5] it was 0.419 (inactive); in experiment [6], 1.93 (inactive); in experiment [7] it was -0.458. The values for the z-score in experiment [8], in experiment [9] and in [10] were -1.69 (inactive), -3.01 (inactive) and -2.42, respectively. Besides, the composite z-score in experiment [2] is 0.547.

`CO[C@H]1O[C@H](CO)[C@@H](OC(=O)Nc2ccc(Br)cc2)[C@H](OC(=O)c2cc3ccccc3[nH]2)[C@H]1OC(=O)c1cc2ccccc2[nH]1`: the z-score was 1.99 (inactive) in experiment [1]; 1.39 (inactive) in experiment [3]; -1.16 (inactive) in experiment [4]; -0.368 (inactive) in experiment [5]; -0.464 (inactive) in experiment [6]; 1.16 in experiment [7]. The z-score in experiment [8] was -2.75 (inactive); in [9], -0.642 (inactive); in experiment [10], -2.04. The composite z-score in experiment [2] was 0.12.

With `C=C(COC)/C(=C/C[C@H](OC(=O)c1ccncc1)c1ccc(OCCO)cc1)c1cnc2ccccc2c1`, the z-score was -0.469 (inactive) in [1]; 20 (active) in experiment [3]; 3.18 (inactive) in [4]; 1.47 (inactive) in experiment [5]; 0.848 (inactive) in experiment [6]; 0.123 in experiment [7]. In addition, the z-score in experiment [8] is -0.294 (inactive); in experiment [9], -0.192 (inactive); in experiment [10], -0.608. The same compound yielded a composite z-score in [2] of 0.062.

In the case of `C=C[C@H](COC(C)=O)N(C(=O)OC(C)(C)C)S(=O)(=O)c1ccc(Br)cc1`, the z-score in [1] was 1.34 (inactive); in [3] it was 0.874 (inactive); in [4], -0.141 (inactive); in [5], -0.301 (inactive); in experiment [6], 0.0544 (inactive); in experiment [7], 0.314. For the same compound, the z-score in experiment [8] is 0.406 (inactive); in [9] it was 0.356 (inactive); in experiment [10], -0.772. In experiment [2], the composite z-score amounted to 0.312.

For `O=C1O[C@@H](c2ccccc2)[C@@H](c2ccccc2)N2[C@@H](c3ccccc3OCCO)[C@]3(C(=O)Nc4ccc(C#CC5=CCCCC5)cc43)[C@@H](C(=O)Nc3nc4ccccc4s3)[C@H]12`, the z-score in [1] is 0.36 (inactive); in experiment [3] it was 1.83 (inactive); in [4], 1.9 (inactive); in experiment [5], 1.37 (inactive); in [6], 1.83 (inactive); in experiment [7], 0.653. The z-score in [8] was 1.78 (inactive); in experiment [9], 0.387 (inactive); in experiment [10], 1.59. In experiment [2], this compound had a composite z-score of 0.293.

With `CC(C)C[C@@H]1NC(=O)[C@H]2C[C@@H](C(=O)NCCCCCCN(C)C)[C@@H](c3ccc(O)cc3)N2C1=O`, the z-score in [1] was -0.655 (inactive); in experiment [3], 0.977 (inactive); in experiment [4], -0.116 (inactive); in experiment [5], -0.0599 (inactive); in experiment [6], -0.288 (inactive); in experiment [7] it was -0.384. The z-score is 0.193 (inactive) in experiment [8], 0.268 (inactive) in experiment [9] and 0.0226 in experiment [10]. The composite z-score in experiment [2] is -0.0573.

For `C=CCOC(=O)[C@H]1[C@@H]2C(=O)O[C@@H](c3ccccc3)[C@@H](c3ccccc3)N2[C@@H](c2ccc(OCCOC(=O)[C@H]3C[C@H]4C(=O)N5CCC[C@H]5C(=O)N4[C@H]3c3ccc(O)cc3)cc2)[C@]12C(=O)Nc1ccccc12`, the z-score in [1] was -0.827 (inactive); in experiment [3], 1.72 (inactive); in experiment [4] it was 1.25 (inactive); in experiment [5], 1.58 (inactive); in experiment [6] it was 0.889 (inactive); in [7], -0.352. Further, the z-score in experiment [8] was 2.25 (inactive); in experiment [9] it was 1.39 (inactive); in experiment [10], 1.87. The same compound returned a composite z-score in experiment [2] of 0.227.

For the compound `COC(=O)C(CC#Cc1ccc2c(c1)[C@]1(C(=O)N2)[C@H](C(=O)O)[C@H]2C(=O)O[C@H](c3ccccc3)[C@H](c3ccccc3)N2[C@@H]1c1ccc(O)cc1)C(=O)OC`, the z-score is -0.818 (inactive) in experiment [1]; 1.83 (inactive) in experiment [3]; -0.038 (inactive) in [4]; -0.15 (inactive) in [5]; -0.0548 (inactive) in experiment [6]; 0.148 in [7]. Besides, the figures for the z-score in experiment [8], in experiment [9] and in experiment [10] were 0.699 (inactive), -0.0438 (inactive) and 0.921, respectively. Also, the composite z-score in experiment [2] is 0.145.
